Compound activity: PubChem, National Center for Advancing Translational Sciences (NCATS)
Pf Dd2 growth: Plasmodium falciparum Dd2 growth inhibition; P. falciparum Dd2 growth, SYBR Green, 72 h; Potency, µM (titrated, usually from 28.9 µM), without a hit: top-dose activity, negative = inhibition, usual class: inhibitors; 120,000 compounds, 4.3% hits; AID 1347417; active means well fitted inhibition curve with a large enough effect;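 further: plate controls were DMSO vehicle for no effect and reference drug for full effect; nearly all actives have a fitted effect of over 65% in size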
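Readout: SYBR Green fluorescence, 485 nm excitation, 535 nm emission, after ~16 h lysis at 37C. Before that, Dd2-infected red cells (2.5% hematocrit) grew 72 h with compound, 29 uM top final concentration.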
Starred values were filed as active, the others as inactive; [ ] = remark or other dose. The sample as a whole holds a higher share of hits than the screen did. Potency means the concentration at half of the fitted maximal effect.

Results for COCCNC(=O)[C@@H]1C[C@H](Oc2cccnc2)CN1C(=O)c1cc2ccc(OC)cc2[nH]1 ?
Pf Dd2 growth: inactive

How did Cn1cc(CN2CCN3CCCC3C2)c(-c2ccc(C3CCCCC3)cc2)n1 (stereo not given) do in these assays?
Pf Dd2 growth: 8.9µM*

Results for O=C(Nc1ccc(-c2nnc3n2CCCC3)cc1)C1CCCCC1 ?
Pf Dd2 growth: -27%

How did CC(=O)N1Cc2ccccc2CC2(CCN(Cc3ccccn3)C2)C1 (stereo not given) do in these assays?
Pf Dd2 growth: -13%

Results for Cc1ccccc1OCCn1c(=N)n(C(C)C)c2ccccc21 ?
Pf Dd2 growth: 5.6µM*

How did C[S+](=O)([O-])c1ccc(-c2nc(C(=O)NCc3ccc(F)cc3)n3ccccc23)cc1 do in these assays?
Pf Dd2 growth: 11µM*

What do the screens show for `CC(=O)NCCC(=O)N1CCOc2c(O)cc(-c3cccc(Cl)c3)cc2C1`?
Pf Dd2 growth: inactive

How did Cn1nccc1CN1CC(Oc2ccc3c(c2)OCO3)C1 do in these assays?
Pf Dd2 growth: -6%[44.1 µM]

How did COc1cc2c(cc1OCC1CC1)NC(=O)C21CCN(Cc2cccc(O)c2)CC1 do in these assays?
Pf Dd2 growth: -15%[44.1 µM]

What do the screens show for `COc1ccc(C(=O)N2CCN(C(=O)c3nnn4c3COC(c3ccc(F)cc3)C4)CC2)cc1` (stereo not given)?
Pf Dd2 growth: 0%

How did O=C(c1cc(-c2ccccc2F)n[nH]1)N1CCC2(CCCN(Cc3ccccc3F)C2)C1 (stereo not given) do in these assays?
Pf Dd2 growth: 8.9µM*

What do the screens show for `O=C([C@H]1CNC[C@H](C(=O)N2CCN(c3ccncc3)CC2)C1)N1CCCC1`?
Pf Dd2 growth: 23%

What do the screens show for `Cc1ccc(O)c(NC(=O)c2noc3c2CCCCC3)c1`?
Pf Dd2 growth: 4.5µM*

Results for COC(=O)C1=C(C)N=C2SC=C(CC(=O)NC3CC4CCC3C4)N2C1c1ccsc1 (stereo not given) ?
Pf Dd2 growth: inactive

What do the screens show for `CC(NC(=O)C1CCN(C(=O)c2ncn3c2COC(c2ccc(Cl)cc2)C3)CC1)c1ccccc1` (stereo not given)?
Pf Dd2 growth: -16%

How did Cc1oc2ncnc(N3CCCCC3)c2c1C(=O)NCC1CCN(Cc2cccc(F)c2)CC1 do in these assays?
Pf Dd2 growth: -17%

How did Cc1ccc(N(CC(=O)NCc2ccc(F)cc2)S(=O)(=O)c2c(C)nn(C)c2C)cc1 do in these assays?
Pf Dd2 growth: 0%

How did O=C1CCCN1CCC1CCCCN1C(=O)c1cn(Cc2ccc(F)cc2Cl)nn1 (stereo not given) do in these assays?
Pf Dd2 growth: -1%

What do the screens show for `CCN(CC)C(=O)Cn1cc(SCC(=O)Nc2cccc(C)c2)c2ccccc21`?
Pf Dd2 growth: -4%

Results for COc1cccc(CNC(=O)[C@@H]2C[C@@H](O)CN2C2CCN(C(=O)c3ccc4ccccc4n3)CC2)c1 ?
Pf Dd2 growth: inactive

Results for Cn1cccc1CN1CCCC(COc2ccccc2C(=O)N2CCCCC2)C1 (stereo not given) ?
Pf Dd2 growth: inactive

How did CC(=O)NC1CC2(CCN(C(=O)c3c(C)noc3C)CC2)c2ccccc21 (stereo not given) do in these assays?
Pf Dd2 growth: 23%

What do the screens show for `C=CCNC(=O)[C@@H]1Cc2cn(Cc3ccncc3)c3cccc(c23)[C@H](CC(C)C)N1`?
Pf Dd2 growth: -29%[44.1 µM]

How did CCC1=C(C(=O)OC)C(c2ccccc2)N2C(CC(=O)N3CCOCC3)=CSC2=N1 (stereo not given) do in these assays?
Pf Dd2 growth: inactive

Results for COCC(=O)N[C@H]1C[C@H]2C(=O)NC[C@@H](CCC(=O)NCc3ccccc3)N2C1 ?
Pf Dd2 growth: -4%[44.1 µM]

What do the screens show for `Cc1cccc(S(=O)(=O)c2cn(Cc3ccc(F)cc3)c3cc(N4CCOCC4)c(F)cc3c2=O)c1`?
Pf Dd2 growth: 6.3µM*

What do the screens show for `CCOc1ccccc1NC(=O)c1nn(-c2ccc(OC)cc2)c(=O)c2c1c1ccccc1n2C`?
Pf Dd2 growth: inactive

Results for Cc1cn2nc(C(=O)N3CCC(NC(=O)c4cccn4C)CC3)cc2c(=O)[nH]1 ?
Pf Dd2 growth: 14%

What do the screens show for `Cc1ccc(Cn2c(SCc3ccc(C(=O)NC4CCCC4)cc3)nc3ccncc32)cc1`?
Pf Dd2 growth: 11µM*

How did O=C1N(c2ccccn2)C[C@H]2CN(Cc3ccccc3)CCN12 do in these assays?
Pf Dd2 growth: -15%[44.1 µM]

What do the screens show for `CCOc1ccc(CCNC(=O)Cn2cccc2-c2nc(-c3ccccc3)no2)cc1OCC`?
Pf Dd2 growth: 3%

How did O=C1CSC2(C(=O)N(Cc3ccccc3F)c3ccccc32)N1c1cccc(C(F)(F)F)c1 (stereo not given) do in these assays?
Pf Dd2 growth: 7.1µM*

Results for O=C(CCC[C@@H]1[C@H]2CCCN3CCC[C@@H](CN1Cc1cccnc1)[C@@H]23)NCCN1CCOCC1 ?
Pf Dd2 growth: -9%

How did C=CCO[C@@H]1CCN2C(=O)[C@@H]3C[C@@H](OCC4CC4)CN3C(=O)[C@@H]2C1 do in these assays?
Pf Dd2 growth: -3%[44.1 µM]

What do the screens show for `CC(=O)N1CCC(NC2(Cc3cc(CN(C)Cc4ccccc4)on3)COC2)CC1`?
Pf Dd2 growth: -13%[44.1 µM]

How did O=C(c1ccc(C(F)(F)F)cc1)N1CCn2c(nnc2-c2cccnc2)C1 do in these assays?
Pf Dd2 growth: 12%

What do the screens show for `CCn1cc(C(=O)NCc2ccccc2Cl)c(=O)c2cc(S(=O)(=O)N3CCOCC3)ccc21`?
Pf Dd2 growth: -12%
